The campaign covered roughly 360,000 compounds. About 3,900 (1.1%) were called active.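 Rule for the calls: active = mean replicate inhibition score of at least 50 and every replicate individually at or above 50; inconclusive = only one of the two criteria met; inactive = mean below 50 and not all replicates reaching 50.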 What follows is part of a selection rich in actives, with near analogues and random picks from the rest.
Test: blockers of JRFL envelope-mediated fusion – HeLa-JRFL effector, CEM21 target cells, luciferase, primary screen (AID 651610);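 note: 0% = plate neutral controls and 100% = maraviroc near 300 nM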
Details: HeLa-JRFL Env/CEM21 cell fusion, stronger effect = higher value; at 16.7 µM unless noted

Row | Structure (SMILES) | inhibition
1 | COc1ccc(-c2nnc(SCC(=O)c3ccc4c(c3)OCCO4)o2)cc1 | 22.9% [at 12.3 µM] (inactive)
2 | Cc1ccc(S(=O)(=O)Nc2ccc3c(c2)C(=O)N([C@H](C)CO)C[C@@H](C)[C@H](CN(C)S(=O)(=O)c2cccs2)OCCCC[C@@H](C)O3)cc1 | -10.4% (inactive)
3 | CC1(C(=O)NCc2ccc3c(c2)OCO3)CCN1C(=O)Cc1cccc2ccccc12 (centres undefined) | -2.06% [at 12.3 µM] (inactive)
4 | CCCOc1ccc(N2C(=O)CC(N(CCc3ccc(S(N)(=O)=O)cc3)C(C)=O)C2=O)cc1 (centres undefined) | 19.9% [at 12.3 µM] (inactive)
5 | COCC(=O)N1C[C@@H](C)[C@H](OC)CN(C)C(=O)c2cc(NC(=O)c3cc(C)on3)ccc2OC[C@@H]1C | -4.38% (inactive)
6 | Cn1cccc1Cc1nnc(SCC(=O)NCCc2ccccc2)n1-c1ccc(F)cc1 | 16% [at 12.3 µM] (inactive)
7 | C[C@H](CO)N1C[C@H](C)[C@H](CN(C)C(=O)c2ccccc2)OCCCC[C@H](C)Oc2ccc(NS(C)(=O)=O)cc2C1=O | -12.1% (inactive)
8 | C[C@H]1CN([C@@H](C)CO)C(=O)Cc2cc(NC(=O)Cc3ccccc3)ccc2O[C@H]1CN(C)S(=O)(=O)c1cccs1 | 98.7% [at 12.3 µM] (active)
9 | C[C@H](CO)N1C[C@H](C)[C@H](CN(C)C(=O)Nc2ccc(C(F)(F)F)cc2)Oc2ccc(NS(=O)(=O)c3cn(C)cn3)cc2CC1=O | 10.7% (inactive)
10 | C[C@H]1CN([C@@H](C)CO)C(=O)c2cc(-c3cccnc3)cnc2O[C@@H]1CN(C)C(=O)C1CC1 | 1.19% (inactive)
11 | C[C@H](CO)N1C[C@H](C)[C@@H](CN(C)CC2CC2)Oc2ccc(NC(=O)Nc3ccccc3)cc2CC1=O | -2.58% (inactive)
12 | COc1ccc2c3c([nH]c2c1)[C@H](CO)N(C(=O)Nc1cccc(F)c1)CC31CCN(S(=O)(=O)c2ccccc2)CC1 | 92.2% (active)
13 | O=C(Nc1cccn(Cc2c(Cl)cccc2Cl)c1=O)c1ccc(Cl)cc1 | 76.4% [at 12.3 µM] (active)
14 | COc1ccc(C(CNC(=O)COc2ccccc2OC)N2CCCCC2)cc1 (centres undefined) | 1.58% [at 12.3 µM] (inactive)
15 | CC(=O)N1C[C@@H](CO)[C@@H](N(C)C(=O)C(C)(C)C)C[C@H]1c1ccccc1Br | -6.57% [at 12.3 µM] (inactive)
16 | CO[C@H]1CN(C)C(=O)c2cc(NC(=O)C3CCCC3)ccc2OC[C@@H](C)N(C(=O)CC2CC2)C[C@@H]1C | -11.3% (inactive)
17 | C[C@@H]1CN([C@H](C)CO)C(=O)c2cccc(N(C)C)c2O[C@H]1CN(C)S(=O)(=O)c1cn(C)cn1 | -2.57% (inactive)
18 | Cc1ccc(S(=O)(=O)Nc2ccc3c(c2)CC(=O)N([C@H](C)CO)C[C@@H](C)[C@H](CN(C)Cc2ccc(C(F)(F)F)cc2)O3)cc1 | 8.6% (inactive)
19 | Cc1ccc(S(=O)(=O)N(C)C[C@H]2Oc3ccc(NC(=O)CCC(F)(F)F)cc3C(=O)N([C@@H](C)CO)C[C@H]2C)cc1 | 9.23% (inactive)
20 | O=C(C[C@H]1C[C@H]2c3cc(NC(=O)Nc4ccc(C(F)(F)F)cc4)ccc3O[C@H]2[C@@H](CO)O1)NCCc1ccccc1 | 6.45% (inactive)
21 | CCCCC1(C(=O)OCC)NC(c2ccc(O)cc2)C2C(=O)N(c3ccccc3)C(=O)C21 (centres undefined) | 2.85% [at 12.3 µM] (inactive)
22 | COc1ccc(NC(=O)Nc2ccc3c(c2)C(=O)N([C@@H](C)CO)C[C@H](C)[C@H](CN(C)Cc2ccc(C(F)(F)F)cc2)OCCCC[C@H](C)O3)cc1 | 55.7% (active)

Row | Structure (SMILES) | inhibition
23 | CO[C@@H]1CN(C)C(=O)c2ccc(NC(=O)c3ccc(F)cc3)cc2OC[C@H](C)N(C)C[C@H]1C | 9.99% (inactive)
24 | CCC(=O)N(C)C[C@@H]1Oc2ncc(C3=CCCC3)cc2C(=O)N([C@H](C)CO)C[C@@H]1C | 0.169% (inactive)
25 | C[C@H](CO)N1C[C@H](C)[C@@H](CN(C)CC2CCOCC2)Oc2ncc(C#Cc3ccc(F)cc3)cc2C1=O | 7.54% (inactive)
26 | C[C@@H]1CN([C@@H](C)CO)C(=O)c2c(c3ccccc3n2C)-c2ccccc2CO[C@@H]1CN(C)S(=O)(=O)CC(F)(F)F | -10.3% (inactive)
27 | Cc1noc(C)c1NC(=O)N(C)C[C@@H]1OCCCC[C@H](C)Oc2ccc(NC(=O)c3ccccc3)cc2C(=O)N([C@@H](C)CO)C[C@@H]1C | 18.4% (inactive)
28 | Cc1ccc(C(=O)NC23CC4CC(CC(C4)C2)C3)c(Cl)c1 | -0.699% [at 12.3 µM] (inactive)
29 | COc1cccc(NC(=O)N[C@@H]2CC[C@H](CC(=O)Nc3ccccc3)O[C@@H]2CO)c1 | -24.4% (inactive)
30 | COCC(=O)Nc1ccc2c(c1)C(=O)N(C)[C@H]1CC[C@H](CC(=O)Nc3ccccc3)O[C@H]1CO2 | 12.1% (inactive)
31 | O=C(CSc1nc(O)c(Cc2ccccc2)c(=O)[nH]1)Nc1nc2c(s1)CCCC2 | 25.1% [at 12.3 µM] (inactive)
32 | CC(=O)Nc1ccc(S(=O)(=O)Nc2ccc(N3CCCCC3)cc2)cc1 | 68.2% [at 12.3 µM] (active)
33 | C[C@H]1CN([C@@H](C)CO)C(=O)Cc2cc(NC(=O)Nc3ccc(F)cc3)ccc2O[C@H]1CN(C)S(=O)(=O)c1ccccc1 | 54% (inactive)
34 | COc1cccc(Nc2nc(N)c([N+](=O)[O-])c(NCc3ccco3)n2)c1 | 56.2% [at 12.3 µM] (active)
35 | C[C@H]1CCCCO[C@@H](CN(C)Cc2ccc(C(F)(F)F)cc2)[C@@H](C)CN([C@@H](C)CO)C(=O)c2cc(NC(=O)Nc3ccccc3)ccc2O1 | 86.8% (active)
36 | C/C=C/c1ccc2c(c1)O[C@H](CN(C)C(=O)c1ccc3c(c1)OCO3)[C@@H](C)CN([C@H](C)CO)S2(=O)=O | -3.13% (inactive)
37 | O=C(CNS(=O)(=O)c1cccc(C(F)(F)F)c1)Nc1ccccc1F | -11.7% [at 12.3 µM] (inactive)
38 | C[C@H](CO)N1C[C@H](C)[C@H](CN(C)CC2CCCCC2)Oc2c(NC(=O)c3cnccn3)cccc2C1=O | -9.66% (inactive)
39 | C[C@@H]1CN([C@@H](C)CO)C(=O)Cc2cc(NC(=O)Nc3ccc4c(c3)OCO4)ccc2O[C@@H]1CN(C)C(=O)Nc1ccc2c(c1)OCO2 | -15.9% (inactive)
40 | C[C@@H]1CN([C@H](C)CO)C(=O)c2cc(N(C)C)ccc2O[C@@H]1CN(C)S(=O)(=O)c1cn(C)cn1 | 4.03% (inactive)
41 | CCCC#Cc1ccc([C@@H]2[C@@H](C#N)N(C(=O)C3CC3)[C@H]2CO)cc1 | -1.11% (inactive)
42 | C[C@H](CO)N1C[C@H](C)[C@@H](CN(C)Cc2ccc(Oc3ccccc3)cc2)Oc2ccc(NS(=O)(=O)c3ccc(F)cc3)cc2CC1=O | 6.63% (inactive)
43 | CC1CCCN(c2cccc3c2S(=O)(=O)N(Cc2ccc(F)cc2)[C@@H](C)[C@H](c2ccccc2)O3)C1 (some centres undefined) | -2.41% [at 12.3 µM] (inactive)
44 | C[C@H](NC(=O)C[C@H]1CC[C@H]2[C@@H](COC[C@H](O)CN2C(=O)Nc2cccc(Cl)c2)O1)c1ccccc1 | -9.13% (inactive)

Row | Structure (SMILES) | inhibition
45 | COc1ccc(Cl)cc1NC(=O)CN(C)C(=O)CNC(=O)C12CC3CC(CC(C3)C1)C2 | -38.6% [at 12.3 µM] (inactive)
46 | O=C(C[C@H]1C[C@@H]2c3cc(NC(=O)C4CCC4)ccc3O[C@@H]2[C@H](CO)O1)NCCN1CCCCC1 | 16.8% (inactive)
47 | O=c1c2c3c(sc2n(CCN2CCCC2)c(=O)n1Cc1ccccc1)CCCCC3 | 46.8% [at 12.3 µM] (inactive)
48 | CC1CCN(C(=O)c2ncn3c2C(=O)N[C@@H](C)C3)CC1 | 131% [at 12.3 µM] (active)
49 | C[C@@H]1CN([C@H](C)CO)C(=O)c2ccccc2-c2ccccc2CO[C@H]1CN(C)C(=O)CCC(F)(F)F | -2.05% (inactive)
50 | CCc1c(C)nc(SCC(=O)NC2CCCC2)[nH]c1=O | -1.14% [at 12.3 µM] (inactive)
51 | CCCNC(=O)N(C)C[C@H]1Oc2ncc(C#Cc3ccncc3)cc2C(=O)N([C@@H](C)CO)C[C@@H]1C | 0.597% (inactive)
52 | C[C@@H]1CN([C@H](C)CO)C(=O)Cc2cc(NC(=O)Cc3ccccc3)ccc2O[C@H]1CN(C)S(=O)(=O)c1cccs1 | 25.8% (inactive)
53 | COc1ccc2cc(C3=CC(=O)C[C@H](c4ccc5c(c4)OCO5)C3)ccc2c1 | -8.67% [at 12.3 µM] (inactive)
54 | Cc1ccc(S(=O)(=O)Nc2ccc3ncccc3c2)cc1 | 60.8% [at 12.3 µM] (active)
55 | Cc1ccc(S(=O)(=O)Nc2ccc3c(c2)C(=O)N([C@@H](C)CO)C[C@H](C)[C@@H](CN(C)C(=O)Cc2ccccc2)OCCCC[C@H](C)O3)cc1 | -8.35% (inactive)
56 | O=C(NCC[C@@H]1CC[C@H](NC(=O)C2CC2)[C@H](CO)O1)c1cnccn1 | 1.75% (inactive)
57 | Cc1ccc(-c2nc3ccc(Cl)cn3c2Cc2ccccc2)cc1 | -27% [at 12.3 µM] (inactive)
58 | O=C(CCS(=O)(=O)c1ccccc1)Nc1nc2c(s1)CCCC2 | 60.1% [at 12.3 µM] (active)
59 | COCCCNC(=O)c1ccc(-c2c(C)noc2C)c2ccoc12 | -11% [at 12.3 µM] (inactive)
60 | CN(C)C(=O)C[C@@H]1CC[C@H](NC(=O)NC2CCCC2)[C@H](CO)O1 | 2.96% (inactive)
61 | CCN(C[C@H]1N[C@@](CC)(C(=O)OC)[C@H]2C(=O)N(Cc3ccccc3)C(=O)[C@@H]12)S(=O)(=O)c1ccc(C(F)(F)F)cc1 | 99.4% [at 12.3 µM] (active)
62 | Cc1noc(C)c1NC(=O)Nc1cccc2c1O[C@@H](CN(C)CC1CCCCC1)[C@H](C)CN([C@@H](C)CO)C2=O | -120% (inactive)
63 | Fc1ccc(N2N=C(c3cccs3)CC2c2ccco2)c(F)c1 (centres undefined) | 55.9% [at 12.3 µM] (active)
64 | COc1ccccc1CNC(=O)C[C@H]1C[C@H]2c3cc(NS(=O)(=O)c4ccc(F)cc4)ccc3O[C@H]2[C@@H](CO)O1 | -11.5% (inactive)
